Measured values as given in PubChem BioAssay (NCI).
About 83,000 compounds went through this panel and 20% of them were active in at least one assay; those are over-represented in the sample as a whole.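 Cell lines were cultured in 96-well plates, exposed to a single compound concentration, and assessed for percent growth 48 hours later.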 Values without a mark were called inactive. Calls of active or inactive are those of the source. Rule for the calls: active = growth percent below 10; inactive = the rest.

Key:
Test in all cases: NCI-60 one-dose screen, 48 h (100 = growth as untreated, 0 = no growth, -100 = all killed)
Settings in all cases: 10 µM unless noted
SR leukemia = system: SR leukemia
RPMI-8226 leukemia = system: RPMI-8226 leukemia
OVCAR-8 ovarian = system: OVCAR-8 ovarian
OVCAR-5 ovarian = system: OVCAR-5 ovarian
OVCAR-4 ovarian = system: OVCAR-4 ovarian
SK-OV-3 ovarian = system: SK-OV-3 ovarian
OVCAR-3 ovarian = system: OVCAR-3 ovarian
HS 578T breast = system: HS 578T breast
NCI/ADR-RES ovarian = system: NCI/ADR-RES ovarian
IGROV1 ovarian = system: IGROV1 ovarian

Compound	growth (SR leukemia)	growth (RPMI-8226 leukemia)	growth (OVCAR-8 ovarian)	growth (OVCAR-5 ovarian)	growth (OVCAR-4 ovarian)	growth (SK-OV-3 ovarian) [%]	growth (OVCAR-3 ovarian)	growth (HS 578T breast)	growth (NCI/ADR-RES ovarian)	growth (IGROV1 ovarian)
O=C1O[C@@H](c2ccccc2Cl)[C@@H]2c3cc4c(cc3CCN12)OCO4	100%	94.4%	98.7%	113%	104%	119	100%	101%	104%	
O=C(O)CCCCCCCCCCN1C(=O)/C(=C2/C(=O)N(CC(=O)O)c3ccc(Br)cc32)SC1=S	57.6%	79.3%	65.9%	106%	95%		87.9%	85%	96.7%	74.3%
C#Cc1cccc(Nc2ncnc3cc(NC(=O)CCl)ccc23)c1	-37.5% (active)	-43.7% (active)	-11.7% (active)	-91% (active)	-60.1% (active)		-88.7% (active)	-2.33% (active)	-28.6% (active)	-56.6% (active)
Cc1c2cnccc2c(C)c2c1c1cc(CO)ccc1n2C	8.41% (active)	-20.5% (active)	-13.8% (active)	-27.5% (active)	-56.2% (active)		-33.7% (active)	-13.1% (active)	-24.6% (active)	-36.4% (active)
CC(C)n1c2ccc(Br)cc2c2c3c(c4c5ccccc5ccc4c21)C(=O)NC3=O	61.6%	91.6%	100%	87.7%	94.2%		94.2%	108%	93.2%	84.8%
CN(C)c1ccc(/C=C2\C=C(c3nc4ccccc4s3)OC2=O)cc1	96.7%	72%	100%	96.9%	81.7%		102%	92.2%	98.8%	89.7%
COc1ccccc1S(=O)(=O)Nc1ccc2c3c(cc(CCC(=O)NCCCCNc4cccc5c4C(=O)N(C4CCC(=O)NC4=O)C5=O)cc13)C(=O)N2C (centres undefined)	13.9%	53.6%	4.39% (active)	42%	-19.8% (active)	34.6	30%	-17.8% (active)	88.2%	
O=C(C[C@]1(O)C(=O)Nc2ccc(Br)cc21)c1ccco1	97.9%	100%	98.2%	106%	104%		102%	102%	100%	92.7%
CCOC(=O)/C(=C(/C)NCC(C)C)c1cc(O)c(O)c2c(C)cc(=O)[nH]c12	18.4%	19.2%	23.8%	86.6%	25.8%	84.4		79.5%	17.2%	
CS(=O)(=O)c1ccc(-c2nc3ccccc3n2CC(=O)N/N=C/c2ccccc2)cc1	99.1%	108%	112%	98.5%	116%	93.2	105%	102%	105%	
O=c1oc2c(cc1-c1ccccc1)c(=O)[nH]c1ccccc12	108%	101%	95.7%	103%	99.6%		112%	98.1%	102%	103%
COC(=O)c1c(C)nc(C)c2c1C(=O)C=C(NCc1ccccc1)C2=O	54.1%	88.4%	97.8%	81.7%	64.6%	91.4	44.1%	116%	81.7%	
Cc1c2ncccc2nc2[nH]c3ccc(OCCN(C)C)cc3c12	12.8%	-31.6% (active)	11.5%	47.5%	27.5%		51.4%	47.9%	24.8%	9.29% (active)
O=C(Nc1ccccc1O)c1ccc(CNc2ccnc(C(F)(F)F)c2)cc1	24.3%	1.91% (active)	38.8%	76.6%	52.5%		76.2%	50%	18.4%	59.9%
N#Cc1ccc(/C=C/c2cn(-c3ccccc3)nc2-c2cccc([N+](=O)[O-])c2)cc1	66.5%	74.8%	44.1%	64.2%	33.1%		70%	76.2%	62.8%	51.2%
